In assay [1] the target is human Serotonin, 5-Hydroxytryptamine Receptor 3 (5HT3), HTR3A (gene 3359) (UniProt P46098). The experiment in a line: NVS_LGIC_h5HT3: NovaScreen (NVS) Ligand-Gated Ion Channel Assay for human Serotonin, 5-Hydroxytryptamine Receptor 3 (5HT3) (AID 2283325). Put shortly: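 Initially tested at 25 uM in duplicate, then up to 50 uM in concentration-response for actives, compounds competed with a radioligand for HEK293-derived human 5-HT3 receptor. Bound counts were measured by filtration and scintillation at 1 h; loss of signal versus DMSO.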

A short description of assay [2]: NVS_IC_rCaDHPRCh_L: NovaScreen (NVS) Ion Channel Assay for rat Calcium Channel, Type L, Dihydropyridine Site (CaDHPRCh_L) (AID 2283320). Put shortly:
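Rat cortex membrane preparation; dihydropyridine-site radioligand displacement read 1 h post-dose by filtration and scintillation. Primary single-point screen 25 uM in duplicate, then concentration series to 50 uM maximum; DMSO as negative control.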

The target of assay [3] is rat Vasopressin 1 Receptor (V1), Avpr1a (gene 25107) (UniProt P30560). The assay is described as follows: NVS_GPCR_rV1: NovaScreen (NVS) G Protein-Coupled Receptor Assay for rat Vasopressin 1 Receptor (V1) (AID 2283316). Put shortly:
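Concentration-response up to 50 uM for chemicals passing a threshold such as 30% inhibition in an initial duplicate 25 uM screen. Displacement of radioligand from rat liver membranes measured after 1.5 h by filtration and scintillation.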

For assay [4], the target named is rat Neurokinin-1 Receptor (NK1), Tacr1 (gene 24807) (UniProt P14600). The experiment in a line: NVS_GPCR_rNK1: NovaScreen (NVS) G Protein-Coupled Receptor Assay for rat Neurokinin-1 Receptor (NK1) (AID 2283309). Put shortly:
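Competitive radioligand binding to NK1 in rat submaxillary membranes, 1 h incubation, filtration and scintillation read-out. Compounds first screened at 25 uM in duplicate, then concentration-response for actives; signal loss relative to DMSO.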

Assay [5] deals with NCBI gene 24521. The assay is described as follows: NVS_IC_rKATPCh: NovaScreen (NVS) Ion Channel Assay for rat Potassium Channel, ATP-Sensitive (KATPCh) (AID 2283319). A digest of the protocol: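 Primary duplicate screen at 25 uM, then singleton concentration series to 50 uM maximum, in a rat cortex membrane radioligand displacement assay. Binding measured by filtration and scintillation 2 h post-dose; DMSO baseline.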

The target of assay [6] is rat Glutamate, AMPA Site (AMPA), Gria1 (gene 50592) (UniProt P19490). The experiment in a line: NVS_LGIC_rAMPA: NovaScreen (NVS) Ligand-Gated Ion Channel Assay for rat Glutamate, AMPA Site (AMPA) (AID 2283324). Put shortly:
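Screening at 25 uM in duplicate preceded concentration series reaching 50 uM for qualifying compounds. Radioligand displacement on rat forebrain membranes, 1 h, filter-based scintillation readout; reduced binding relative to DMSO.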

Assay [7] has as its target rat Gamma-Aminobutyric Acid Type A Receptor, Non-Selective (GABAR-NonSelective), Gabra1 (gene 29705) (UniProt P62813). The assay is described as follows: NVS_LGIC_rGABAR_NonSelective: NovaScreen (NVS) Ligand-Gated Ion Channel Assay for rat Gamma-Aminobutyric Acid Type A Receptor, Non-Selective (GABAR-NonSelective) (AID 2283326). A digest of the protocol: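 Compounds were first screened in duplicate at 25 uM, with actives run as singleton concentration series (max 50 uM). Binding of a radioligand to rat whole-brain GABA-A preparation was measured by filtration and scintillation counting after 1 h, DMSO baseline.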

Assay [8] concerns the target Adra2b (gene 24174) (UniProt P19328). The experiment in a line: NVS_GPCR_rmAdra2B: NovaScreen (NVS) G Protein-Coupled Receptor Assay for hybird cells Adrenergic, Alpha 2B Receptor (Adra2B) (AID 2283306). Put shortly: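 Compounds screened first at 25 uM in duplicate, with actives followed up in concentration-response; specific radioligand displacement from hybrid neuroglioma/blastoma cell membrane preparations measured by filter scintillation counting after 1 h, normalized to DMSO.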

Assay [9] concerns the target rat Opioid Receptor, Non-selective Sodium (Na+) Binding, Oprm1 (gene 25601) (UniProt P33535). The experiment in a line: NVS_GPCR_rOpiate_NonSelectiveNa: NovaScreen (NVS) G Protein-Coupled Receptor Assay for rat Opioid Receptor, Non-selective Sodium (Na+) Binding (AID 2283311). A digest of the protocol: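 Filtration radioligand binding on rat forebrain membrane preparations, read 1.5 h after dosing. Single-concentration 25 µM primary screen in duplicate, followed by singleton concentration series to 50 µM max for actives; DMSO baseline.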

Assay [10] deals with rat Opioid Receptor, Non-selective Binding, Oprm1 (gene 25601) (UniProt P33535). The assay is described as follows: NVS_GPCR_rOpiate_NonSelective: NovaScreen (NVS) G Protein-Coupled Receptor Assay for rat Opioid Receptor, Non-selective Binding (AID 2283318). Put shortly: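 Filter-based radioligand displacement using rat forebrain membrane preparations, measured 1.5 h post-dosing. Single-concentration duplicate screen at 25 uM, follow-up in concentration series; activity taken as signal loss relative to DMSO.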

Assay [11] has as its target Sodium channel protein type 1 subunit alpha (Rattus norvegicus) (UniProt P04774). The assay is described as follows: NVS_IC_rNaCh_site2: NovaScreen (NVS) Ion Channel Assay for rat Sodium Channel, Site 2 (NaCh) (AID 2283322).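 Note: hit means loss of radioligand binding signal relative to DMSO so AC50 marks displacement.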 A digest of the protocol: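 Initial duplicate single-point testing at 25 uM, followed by concentration-response runs for actives. Binding of radioligand to rat forebrain membranes quantified after 1 h via filter-based radiodetection.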

Assay [12] addresses Metabotropic glutamate receptor 1 (Rattus norvegicus) (UniProt P23385). The assay is described as follows: NVS_GPCR_rmMGluR1: NovaScreen (NVS) G Protein-Coupled Receptor Assay for rat Glutamate Metabotropic Receptor 1 (MGluR1) (AID 2283305). Put shortly: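 Binding to native receptor from rat cerebellum extract, measured as displacement of a radioligand (scintillation counting, filter separation) after 1 hour. Compounds tested at 25 uM in duplicate, then titrated to a 50 uM maximum.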

The target in assay [13] is rat Thyrotropin Releasing Hormone Receptor (TRH), Trhr (gene 25570) (UniProt Q01717). The experiment in a line: NVS_GPCR_rTRH: NovaScreen (NVS) G Protein-Coupled Receptor Assay for rat Thyrotropin Releasing Hormone Receptor (TRH) (AID 2283329).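 Note: hit means lower bound tracer signal versus DMSO baseline.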 A digest of the protocol: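 Rat forebrain membrane prep, radioligand displacement, filter scintillation readout at 4 h. Single conc 25 uM, duplicate; actives retested as concentration series. DMSO = negative control/baseline.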

Assay [14] deals with rat Glutamate, NMDA Agonist Site (GluNMDA), Grin1 (gene 24408) (UniProt P35439). The assay is described as follows: NVS_LGIC_rGluNMDA_Agonist: NovaScreen (NVS) Ligand-Gated Ion Channel Assay for rat Glutamate, NMDA Agonist Site (GluNMDA) (AID 2283327). Put shortly: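 Radioligand displacement at the agonist site on rat forebrain membrane preparations, read by filter scintillation after 1 h. Chemicals were first run at 25 uM in duplicate; those passing threshold were titrated to a 50 uM maximum.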

Assay [15] concerns the target rat Histamine Receptor (H3), Hrh3 (gene 85268) (UniProt Q9QYN8). The experiment in a line: NVS_GPCR_rH3: NovaScreen (NVS) G Protein-Coupled Receptor Assay for rat Histamine Receptor (H3) (AID 2283303). A digest of the protocol: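 Filter-binding radioligand competition on rat forebrain membranes, 1 h incubation; compounds screened at 25 µM in duplicate and followed in concentration series to 50 µM, loss of bound signal vs DMSO.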

In assay [16] the target is rat Neonicotinoid receptor (NNR), Chrna7 (gene 25302) (UniProt Q05941). The experiment in a line: NVS_LGIC_rNNR_BungSens: NovaScreen (NVS) Ligand-Gated Ion Channel Assay for rat Neonicotinoid receptor (NNR) (AID 2283315). Put shortly: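 Rat cortical membrane preparation incubated 2.5 h with tritiated or iodinated radioligand and test chemical. Bound radioactivity was filtered and counted by scintillation, and displacement was analysed against DMSO.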

In assay [17] the target is rat Somatostatin Receptor (SST), Sstr1 (gene 25033) (UniProt P28646). The assay is described as follows: NVS_GPCR_rSST: NovaScreen (NVS) G Protein-Coupled Receptor Assay for rat Somatostatin Receptor (SST) (AID 2283314). A digest of the protocol:
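Single-concentration duplicate screen (25 uM), then concentration-response up to 50 uM for chemicals passing a threshold such as 30% inhibition. Membranes came from rat forebrain. Binding was measured 1 h post-dose by filter radiodetection and scintillation, relative to DMSO.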

AC50 and outcome data for 18 molecules are collected here from PubChem BioAssay (EPA / NIEHS).

Inconclusive results are not listed. Calls of active or inactive are those of the source. Rule for the calls: active = hit-call score of the fitted dose curve at least 0.9, where 1 is the maximum; inconclusive = response in the unintended direction; inactive = score below 0.9.

As a reminder, the AC50 is the concentration at which the activity in the assay is half-maximal.

Sequence of rat Opioid Receptor, Non-selective Binding, Oprm1 (gene 25601) (P33535 whole entry, looked up): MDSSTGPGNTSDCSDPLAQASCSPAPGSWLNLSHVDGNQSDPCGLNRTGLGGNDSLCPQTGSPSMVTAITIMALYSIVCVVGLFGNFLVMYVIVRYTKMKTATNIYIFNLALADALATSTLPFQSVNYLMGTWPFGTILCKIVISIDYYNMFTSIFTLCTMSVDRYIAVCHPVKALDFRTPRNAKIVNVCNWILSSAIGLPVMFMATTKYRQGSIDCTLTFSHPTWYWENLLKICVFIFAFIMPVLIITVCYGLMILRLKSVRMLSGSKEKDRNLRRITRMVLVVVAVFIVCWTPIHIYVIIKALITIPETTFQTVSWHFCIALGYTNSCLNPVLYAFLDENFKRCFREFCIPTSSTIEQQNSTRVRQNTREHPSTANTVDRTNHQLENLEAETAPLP
Sequence of rat Opioid Receptor, Non-selective Sodium (Na+) Binding, Oprm1 (gene 25601) (P33535 whole entry, looked up): as above
Sequence of rat Neurokinin-1 Receptor (NK1), Tacr1 (gene 24807) (P14600 whole entry, looked up): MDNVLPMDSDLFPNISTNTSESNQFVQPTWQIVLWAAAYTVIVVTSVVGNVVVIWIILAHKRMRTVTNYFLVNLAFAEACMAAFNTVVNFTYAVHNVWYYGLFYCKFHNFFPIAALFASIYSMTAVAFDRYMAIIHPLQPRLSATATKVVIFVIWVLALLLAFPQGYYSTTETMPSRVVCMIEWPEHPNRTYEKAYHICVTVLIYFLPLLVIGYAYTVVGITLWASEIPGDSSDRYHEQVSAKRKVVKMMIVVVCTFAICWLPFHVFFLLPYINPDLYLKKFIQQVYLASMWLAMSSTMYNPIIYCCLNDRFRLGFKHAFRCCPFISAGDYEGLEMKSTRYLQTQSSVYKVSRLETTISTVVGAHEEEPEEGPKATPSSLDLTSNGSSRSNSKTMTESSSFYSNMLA
Sequence of Adra2b (gene 24174) (P19328 whole entry, looked up): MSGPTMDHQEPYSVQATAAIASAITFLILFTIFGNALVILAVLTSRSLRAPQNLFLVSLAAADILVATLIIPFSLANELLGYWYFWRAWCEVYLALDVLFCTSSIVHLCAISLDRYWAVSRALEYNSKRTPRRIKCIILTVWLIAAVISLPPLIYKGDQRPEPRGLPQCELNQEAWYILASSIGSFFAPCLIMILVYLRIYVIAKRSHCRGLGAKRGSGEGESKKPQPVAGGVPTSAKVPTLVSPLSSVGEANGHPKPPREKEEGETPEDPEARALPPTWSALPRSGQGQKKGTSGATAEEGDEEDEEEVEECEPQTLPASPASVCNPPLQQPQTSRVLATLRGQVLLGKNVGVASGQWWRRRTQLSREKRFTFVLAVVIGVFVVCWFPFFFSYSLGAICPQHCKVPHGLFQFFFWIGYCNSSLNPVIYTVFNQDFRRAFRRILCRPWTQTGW
Sequence of human Serotonin, 5-Hydroxytryptamine Receptor 3 (5HT3), HTR3A (gene 3359) (P46098 whole entry, looked up): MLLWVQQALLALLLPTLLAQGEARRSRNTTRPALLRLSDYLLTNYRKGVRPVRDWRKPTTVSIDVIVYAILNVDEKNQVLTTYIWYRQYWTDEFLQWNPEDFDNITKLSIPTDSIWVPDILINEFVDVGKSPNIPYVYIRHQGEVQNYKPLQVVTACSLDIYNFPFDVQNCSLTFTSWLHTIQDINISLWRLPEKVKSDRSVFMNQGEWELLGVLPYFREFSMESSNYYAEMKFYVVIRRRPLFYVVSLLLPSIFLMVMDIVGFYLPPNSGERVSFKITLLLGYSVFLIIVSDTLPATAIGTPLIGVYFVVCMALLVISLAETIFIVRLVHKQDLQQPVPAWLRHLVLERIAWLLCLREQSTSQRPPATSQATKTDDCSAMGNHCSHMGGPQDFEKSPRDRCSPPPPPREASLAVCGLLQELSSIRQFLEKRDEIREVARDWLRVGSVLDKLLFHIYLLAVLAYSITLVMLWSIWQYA
Sequence of rat Vasopressin 1 Receptor (V1), Avpr1a (gene 25107) (P30560 whole entry, looked up): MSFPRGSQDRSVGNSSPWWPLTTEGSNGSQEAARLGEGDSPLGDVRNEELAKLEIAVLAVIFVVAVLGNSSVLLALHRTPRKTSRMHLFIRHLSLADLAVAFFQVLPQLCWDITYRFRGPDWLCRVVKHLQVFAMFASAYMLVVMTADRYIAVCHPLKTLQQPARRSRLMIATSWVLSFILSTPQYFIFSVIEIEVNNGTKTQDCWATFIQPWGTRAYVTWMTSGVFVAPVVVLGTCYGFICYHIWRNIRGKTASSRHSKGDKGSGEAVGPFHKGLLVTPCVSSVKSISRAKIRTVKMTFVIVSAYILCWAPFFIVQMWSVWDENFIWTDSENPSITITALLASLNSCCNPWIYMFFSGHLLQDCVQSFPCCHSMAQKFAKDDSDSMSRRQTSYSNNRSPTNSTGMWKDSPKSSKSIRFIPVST
Sequence of rat Glutamate, AMPA Site (AMPA), Gria1 (gene 50592) (P19490 whole entry, looked up): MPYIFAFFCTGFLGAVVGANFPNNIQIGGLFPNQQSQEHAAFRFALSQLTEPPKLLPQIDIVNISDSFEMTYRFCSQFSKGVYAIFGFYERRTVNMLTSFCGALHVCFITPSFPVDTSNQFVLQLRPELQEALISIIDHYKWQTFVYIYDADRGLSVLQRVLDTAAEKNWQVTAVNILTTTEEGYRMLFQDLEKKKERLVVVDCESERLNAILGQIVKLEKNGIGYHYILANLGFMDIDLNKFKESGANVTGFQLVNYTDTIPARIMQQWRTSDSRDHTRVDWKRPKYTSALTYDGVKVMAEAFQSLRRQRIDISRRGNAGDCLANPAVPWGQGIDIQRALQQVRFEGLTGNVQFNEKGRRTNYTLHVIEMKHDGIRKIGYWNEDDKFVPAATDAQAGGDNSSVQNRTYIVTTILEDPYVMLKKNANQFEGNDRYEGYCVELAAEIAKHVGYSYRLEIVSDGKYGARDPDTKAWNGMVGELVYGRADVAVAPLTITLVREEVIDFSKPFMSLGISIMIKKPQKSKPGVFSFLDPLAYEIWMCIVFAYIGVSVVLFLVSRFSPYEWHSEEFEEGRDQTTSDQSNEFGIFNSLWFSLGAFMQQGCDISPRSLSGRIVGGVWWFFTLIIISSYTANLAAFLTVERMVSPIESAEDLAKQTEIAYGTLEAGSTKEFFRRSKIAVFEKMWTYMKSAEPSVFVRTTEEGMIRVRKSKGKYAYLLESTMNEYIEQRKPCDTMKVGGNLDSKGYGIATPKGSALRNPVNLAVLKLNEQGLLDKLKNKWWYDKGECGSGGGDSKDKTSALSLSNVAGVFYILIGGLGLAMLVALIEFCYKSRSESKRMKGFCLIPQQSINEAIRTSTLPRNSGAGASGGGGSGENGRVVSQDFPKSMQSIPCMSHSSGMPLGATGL
Sequence of Metabotropic glutamate receptor 1 (Rattus norvegicus) (P23385 whole entry, looked up): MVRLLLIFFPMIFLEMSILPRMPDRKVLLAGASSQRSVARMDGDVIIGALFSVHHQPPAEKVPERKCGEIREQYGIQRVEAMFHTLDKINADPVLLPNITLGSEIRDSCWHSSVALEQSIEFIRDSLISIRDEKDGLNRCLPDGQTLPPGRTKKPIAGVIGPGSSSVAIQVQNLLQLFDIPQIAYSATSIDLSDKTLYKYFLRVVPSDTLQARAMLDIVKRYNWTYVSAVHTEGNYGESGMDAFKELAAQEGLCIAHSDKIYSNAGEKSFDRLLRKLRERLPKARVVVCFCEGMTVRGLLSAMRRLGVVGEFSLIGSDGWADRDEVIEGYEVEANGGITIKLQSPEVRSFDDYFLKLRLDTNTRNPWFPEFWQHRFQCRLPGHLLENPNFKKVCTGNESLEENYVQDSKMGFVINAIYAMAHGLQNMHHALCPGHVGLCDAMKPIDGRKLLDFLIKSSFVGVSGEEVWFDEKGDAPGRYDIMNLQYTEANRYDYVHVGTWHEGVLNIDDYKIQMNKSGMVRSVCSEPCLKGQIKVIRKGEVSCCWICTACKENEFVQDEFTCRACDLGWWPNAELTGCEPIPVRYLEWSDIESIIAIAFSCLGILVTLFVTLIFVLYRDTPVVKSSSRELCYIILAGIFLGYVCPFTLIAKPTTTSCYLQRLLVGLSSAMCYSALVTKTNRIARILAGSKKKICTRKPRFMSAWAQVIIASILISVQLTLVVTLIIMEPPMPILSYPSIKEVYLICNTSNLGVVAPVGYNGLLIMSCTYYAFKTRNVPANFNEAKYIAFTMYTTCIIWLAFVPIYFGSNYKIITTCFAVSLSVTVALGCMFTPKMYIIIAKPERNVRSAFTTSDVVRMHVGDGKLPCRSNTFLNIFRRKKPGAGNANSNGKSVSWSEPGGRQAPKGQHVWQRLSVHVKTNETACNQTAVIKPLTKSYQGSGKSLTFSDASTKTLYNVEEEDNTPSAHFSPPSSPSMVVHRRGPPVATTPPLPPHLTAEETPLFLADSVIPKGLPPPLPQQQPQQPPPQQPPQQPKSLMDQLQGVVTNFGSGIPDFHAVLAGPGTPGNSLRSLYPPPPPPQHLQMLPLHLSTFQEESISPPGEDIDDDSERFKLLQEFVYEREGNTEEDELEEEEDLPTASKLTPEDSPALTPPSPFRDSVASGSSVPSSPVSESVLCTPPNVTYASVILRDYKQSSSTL
Sequence of rat Histamine Receptor (H3), Hrh3 (gene 85268) (Q9QYN8 whole entry, looked up): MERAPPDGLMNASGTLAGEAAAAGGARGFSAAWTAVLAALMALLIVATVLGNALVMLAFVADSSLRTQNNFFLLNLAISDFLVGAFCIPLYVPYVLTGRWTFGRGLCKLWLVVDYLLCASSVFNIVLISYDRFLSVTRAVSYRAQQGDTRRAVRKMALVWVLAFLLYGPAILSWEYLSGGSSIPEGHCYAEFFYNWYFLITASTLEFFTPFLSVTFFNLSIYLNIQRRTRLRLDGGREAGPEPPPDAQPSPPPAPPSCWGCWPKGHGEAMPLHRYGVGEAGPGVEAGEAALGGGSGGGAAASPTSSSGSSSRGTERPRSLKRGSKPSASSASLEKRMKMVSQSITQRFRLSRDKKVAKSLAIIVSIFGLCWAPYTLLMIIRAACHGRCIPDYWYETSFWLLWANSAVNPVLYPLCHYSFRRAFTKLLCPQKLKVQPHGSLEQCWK

Consider `O=C(OCCCCCOC(=O)c1ccccc1)c1ccccc1`, for which, in [1], the AC50 was 0.0428 µM (active).
With `FC(F)(F)C(F)(F)C(F)(F)C(F)(F)C(F)(F)C(F)(F)CCI`, in assay [2], the outcome was inactive.
`Cc1cccc(Nc2cc(Cl)nc(SCC(=O)O)n2)c1C`: the AC50 in assay [3] is 2.85 µM (active).
As for `Nc1ccccc1N`, the outcome in assay [4] was inactive.
Turning to `CCCc1cc(=O)[nH]c(=S)[nH]1`, the result in assay [5] was inactive.
As for `Nc1nc(N)c2nc(CNc3ccc(C(=O)N[C@@H](CCC(=O)O)C(=O)O)cc3)cnc2n1`, the half-maximal activity concentration (AC50) in assay [2] was 25 µM (active); in [6], 23.2 µM (active). Further, the outcome in assay [7] was inactive.
Consider `COc1cc(S(=O)(=O)O)c(C)cc1N=Nc1c(O)ccc2cc(S(=O)(=O)O)ccc12`, for which the AC50 in assay [4] was 25 µM (active); in [1] it was 32.8 µM (active).
For `COc1cc(C=O)ccc1O`, the half-maximal activity concentration (AC50) in [1] is 15 µM (active).
For `Cc1nc(C)nc(N2C[C@@H](C)N(c3ccnc([C@@H](C)O)n3)[C@@H](C)C2)n1`, the result in assay [8] was inactive.
With `NC(=O)Cn1c(=O)cc(CCN2CCN(c3nccc4sccc34)CC2)c2ccc(F)cc21`, the concentration at half-maximal activity (AC50) in assay [8] was 0.131 µM (active); in assay [9] it was 1.38 µM (active); in [10], 1.45 µM (active). In assay [11], the call was inactive.
With `COc1ccc(S(=O)(=O)N2C(=O)[C@@](c3ccccc3OC)(N3C[C@H](O)C[C@H]3C(=O)N(C)C)c3cc(Cl)ccc32)c(OC)c1`, the molecule was classed as inactive in [12] and in [3]. For the same molecule, the AC50 is 11.3 µM (active) in [4], 39.6 µM (active) in [11] and 10.4 µM (active) in [13].
Take `CC(C)c1ccc(C(=O)N=C(N)N)cc1S(C)(=O)=O`: the values for the AC50 in [10] and in assay [11] were 5.07 µM (active) and 34 µM (active), respectively.
For the molecule `Cc1ccc(Cl)cc1`, the AC50 in assay [1] is 7.56 µM (active).
On to `O=C(N[C@@H](Cc1ccccc1)[C@@H](O)C(=O)N1C[C@@H](O)[C@@H](O)C1)c1cc2cc(Cl)ccc2[nH]1`, for which the results for the half-maximal activity concentration (AC50) in assay [9] and in assay [10] were 19.4 µM (active) and 25 µM (active), respectively. Further, the molecule was classed as inactive in [11].
`CCCCCCCCCCCC(=O)OC`: in assay [1], the molecule was classed as inactive.
Turning to `CCCCC(CC)COC(=O)CC(C(=O)OCC(CC)CCCC)S(=O)(=O)O` (centres undefined), the AC50 in assay [8] was 22.4 µM (active); in assay [14], 38.3 µM (active). In addition, the outcome in assay [11] was inactive.
In the case of `CNCc1cc(F)ccc1Oc1ccc(Cl)c(Cl)c1`, the molecule was called inactive in [15] and in assay [1]. For the same molecule, the AC50 in assay [8] was 8.41 µM (active); in assay [9], 25 µM (active); in [16], 28.5 µM (active).
Consider `COCCOC[C@H](CC1(C(=O)NC2CCC(C(=O)O)CC2)CCCC1)C(=O)Oc1ccc2c(c1)CCC2` (some centres undefined), for which the AC50 in [17] is 5.45 µM (active). Also, the call in assay [10] and in assay [6] was inactive.
